Measurements: ChEMBL document CHEMBL4513216, “Probing the Open Global Health Chemical Diversity Library for Multistage-Active Starting Points for Next-Generation Antimalarials” (ACS Infect Dis, 2020)
In all, about 69,000 compounds went through this assay and about 8,600 (12%) showed an effect of 50% or more. What follows is part of a selection rich in strong results, with near analogues and random picks from the rest.

system: Plasmodium berghei; test: Screen against P. berghei liver stage (PbLuc), transformed with Luciferase, at 10uM; format: functional, HepG2; conditions: tested at 10 uM

Point of comparison: `COc1ccc(CN2CCNC(=O)CC2)cc1SC(F)(F)F`, INHIBITION 25.3%. Against it:
- Cc1nn(Cc2ccc(C(=O)NC3CCS(=O)(=O)C3)cc2)c(C)c1Br (centres undefined) — lower, 7.3%
- COCCN1C(=O)CCC12CCC(NCc1nccs1)CC2 (centres undefined) — lower, 10.5%
- CN1CC2(CCN(C(=O)c3cn4cccnc4n3)CC2)CC1=O — lower, -28.9%
- O=C(O)c1c(-c2ccncc2)ncc2c1CCN(CC1CCOC1)C2 (centres undefined) — higher, 34.9%
- c1cnc(NCc2cncc3c2CCN(CC2CC2)C3)nc1 — higher, 48.4%
- O=C(NCc1cncc2c1CCN(CC1CCOC1)C2)c1ccno1 (centres undefined) — lower, -0.813%
- O=C(O)c1c(-c2cccnc2)ncc2c1CCN(CC1CCOC1)C2 (centres undefined) — lower, -21.1%
- Cc1nccc(NCc2cncc3c2CCN(CC2CCOC2)C3)n1 (centres undefined) — higher, 91.9%
- Cc1nccc(NCc2cncc3c2CCN(CCN(C)C)C3)n1 — higher, 29.4%
- CS(=O)(=O)NCc1cncc2c1CCN(CC1CCOC1)C2 (centres undefined) — higher, 53.4%
- Cc1nccc(NCc2cncc3c2CCN(CC2CC2)C3)n1 — higher, 84.7%
- O=C(NCc1cncc2c1CCN(CC1CCOC1)C2)c1ccco1 (centres undefined) — lower, -46%
- CCC(=O)N1CCN(CCn2cccn2)c2ncccc2C1 — higher, 43%
- Cn1cc(CN2CCc3onc(COCC4CC4)c3C2)cn1 — lower, 5.96%
- CCc1ncncc1C(=O)N1CCN(Cc2cscn2)CC1 — lower, 15.5%
- COCc1nnc(NC(=O)c2cn(C(C)C)c3ccc(OC)cc23)s1 — lower, -42.5%
- CCc1ncc(C(=O)N2CCCOC(Cn3cccn3)C2)cn1 (centres undefined) — higher, 40.2%
- COc1ccc(C(=O)N2CC[C@H](CO)[C@H](O)C2)c(C)c1 — lower, 16.8%
- O=C(c1cccc(-n2cccn2)c1)N1CCCOC(Cn2cccn2)C1 (centres undefined) — lower, 0.891%
- COc1ccc2cc(C(=O)N3CC[C@H](CO)[C@H](O)C3)n(C)c2c1 — higher, 27.6%
- COc1cccc(C2CCCN2C(=O)c2cc3c(nc2OC)CCC3)c1 (centres undefined) — lower, -10.8%
- COc1nc2c(cc1C(=O)N1CCCOC(CN3CCCC3)C1)CCC2 (centres undefined) — higher, 54.5%
- COc1nc2c(cc1C(=O)N1CC[C@H](CO)[C@@H](O)C1)CCC2 — higher, 61%
- O=C(c1cccc(-n2cccn2)c1)N1CCCOC(CN2CCCC2)C1 (centres undefined) — lower, 13.7%
- COc1nc2c(cc1C(=O)N1CCCOC(Cn3cccn3)C1)CCC2 (centres undefined) — higher, 59.1%
- CCC(C)(C)C(=O)Nc1ccc2ccn(CC(=O)NC)c2c1 — lower, -3.47%
- Cc1oncc1C(=O)N1C[C@H]2CCCC(N(C)Cc3cccs3)[C@H]2C1 (some centres undefined) — lower, 21.6%
- CCS(=O)(=O)CC(=O)NC(C)c1ccc(OCCC(C)C)cc1 (centres undefined) — lower, 15.4%
- CCOC(=O)Cc1csc(NC(=O)c2ccc(=O)[nH]n2)n1 — lower, 18.4%
- Cc1nc(CN2CCC3(CCN(c4ncc(F)cn4)C3)C2=O)cs1 (centres undefined) — lower, -23.7%
- CCc1c(C(=O)N2CCC(CC(N)=O)CC2)cnn1C(C)(C)C — higher, 47.1%
- CCc1c(C(=O)N2CCN(CC(N)=O)CC2)cnn1C(C)(C)C — higher, 53.8%
- CCc1c(C(=O)N2CCCN(C(C)=O)CC2)cnn1C(C)(C)C — higher, 44.3%
- CC(C)(C)c1ccc(-n2ncc3c2CCCC3N)cc1 (centres undefined) — lower, 22.6%
- Cc1ccc(-n2ncc3c2CCCC3N)cc1C (centres undefined) — higher, 33.7%
- CN(C)S(=O)(=O)NC1CCCc2c1cnn2-c1ccc(C(C)(C)C)cc1 (centres undefined) — higher, 58.8%
- Cn1cc(C2CCCN2CCC(=O)N2CCc3sccc3C2)cn1 (centres undefined) — lower, 19.2%
- COc1ccc(CN2CC[C@H]3CO[C@H](CNC(=O)N(C)C)[C@H]3C2)cc1 — lower, 12.7%
- Cc1ccc(CN2Cc3nccn3CC(Cn3cncn3)C2)s1 (centres undefined) — lower, -9.02%
- Cc1ccc(C(=O)N(C)CCNS(C)(=O)=O)cc1Br — lower, 23.9%
- Cc1ccc(C(=O)N(C)S(C)(=O)=O)cc1Cl — higher, 61.9%
- Cc1cc(C(=O)N(C)S(=O)(=O)C(C)C)ccc1F — higher, 61.9%
- Cc1cc(C(=O)N(CC(=O)O)CC(C)C)ccc1F — higher, 40.9%
- CN(CCNS(C)(=O)=O)C(=O)c1ccc(Cl)c(Cl)c1 — higher, 66.5%
- Cc1ccc(C(=O)N(CC(=O)O)CC(C)C)cc1F — higher, 39.7%
- Cc1cc(C(=O)N(C)S(C)(=O)=O)ccc1F — higher, 61%
- Cc1sc(C(=O)N(C)S(C)(=O)=O)cc1-c1ccc(F)cc1 — lower, 13.3%
- CN(C(=O)c1ccc(Cl)c(S(C)(=O)=O)c1)c1ccccc1 — lower, 5.91%
- Cc1cc(Br)ccc1C(=O)N(C)CCNS(C)(=O)=O — higher, 35.9%
- Cc1ccc(C(=O)N2CCCS2(=O)=O)cc1Cl — lower, 21.1%
- CN(CC(F)(F)F)C(=O)c1ccc(F)c(NS(C)(=O)=O)c1 — lower, -43.5%
- Cc1cc2ccncc2n1CC1(O)CCN(C(=O)c2ccncc2)CC1 — lower, 7.19%
- CNc1nc(C)c(C(=O)NCC(C)(C)N2CCCCC2)s1 — lower, -34.6%
- CN(CCO)Cc1nnc(C2CCN(CC3[C@H]4CNC[C@@H]34)CC2)n1C (some centres undefined) — lower, -3.55%
- c1ncn(CC2CCCN(Cc3nnc(C4CC4)o3)C2)n1 (centres undefined) — lower, -0.74%
- Cc1nc(C(C)C)sc1C(=O)NCCNc1ncccn1 — higher, 26.5%
- COc1ccc(CN2CCN(C(C)=O)CC2)cc1SC(F)(F)F — lower, 21.9%
- COc1ccc(CN2CCC(C(N)=O)CC2)cc1SC(F)(F)F — higher, 52.2%
- O=C(CCc1ccccc1)NCC(O)c1c(F)cccc1F (centres undefined) — higher, 45.7%
- Cc1noc([C@@H]2C[C@H]3OCC[C@H]3N(CC3CCCC3)C2)n1 — higher, 29.9%
- Cc1noc([C@@H]2C[C@H]3OCC[C@H]3N(Cc3ccoc3)C2)n1 — lower, 15.9%
- CCc1ccc(CN2C[C@@H](c3nc(C)no3)C[C@H]3OCC[C@H]32)o1 — lower, -2.72%
- Cc1noc([C@@H]2C[C@H]3OCC[C@H]3N(Cc3sccc3C)C2)n1 — higher, 54.4%
- Cc1noc([C@H]2C[C@H]3OCC[C@H]3N(Cc3scnc3C)C2)n1 — lower, 0.777%
- Cc1noc([C@@H]2C[C@H]3OCC[C@H]3N(Cc3cc(C)c(C)o3)C2)n1 — higher, 57.9%
- Cc1noc([C@H]2C[C@H]3OCC[C@H]3N(C3CCC3)C2)n1 — higher, 92%
- Cc1noc([C@H]2C[C@H]3OCC[C@H]3N(Cc3cccs3)C2)n1 — higher, 43.9%
- Cc1noc([C@@H]2C[C@H]3OCC[C@H]3N(C(C)C)C2)n1 — lower, -18.2%
- Cc1cnn(CC2CCCN2CC(=O)Nc2nccs2)c1 (centres undefined) — lower, -12.1%
- CC(C)N1[C@@H](C(=O)NCC2CC2)C[C@@H]2CN(Cc3ccco3)C[C@@H]21 — lower, -11%
- COCCOc1cc(C)ccc1NC(=O)N(C)Cc1cnn(C)c1 — lower, -58%
- O=C1CN(Cc2nnc(-c3ccc(Br)cc3)o2)CCN1 — lower, 10.8%
- CNC(=O)NC(C)c1nc(-c2ccc(Br)cc2)no1 (centres undefined) — higher, 47.8%
- Cc1c(O)oc(-c2ccc(Br)cc2)nc1=O — higher, 55.5%
- CCOCCCNS(=O)(=O)c1ccc2c(c1)NC(=O)C(C)O2 (centres undefined) — lower, 2.55%
- Cc1nn(C)c(N(C)C)c1CNC1CCc2c(Cl)cccc21 (centres undefined) — lower, 19.915%
- Cc1nc(C)c(C(=O)N2CCCC(C(=O)c3nccn3C)C2)s1 (centres undefined) — higher, 36.6%
- COCCn1ccnc1-c1cc(CN2CCCCC2)cs1 — lower, 8.51%
- c1cn(CCc2c[nH]cn2)c(-c2cc(CN3CCCC3)cs2)n1 — higher, 60%
- Nc1nc(Cn2ccnc2-c2cc(CN3CCCC3)cs2)cs1 — higher, 42.1%
- Cc1nc(O)c2c(n1)CCN(Cc1cc(C)sc1C)CC2 — higher, 60.1%
- Cc1cc(CN2CCc3nc(C(C)C)nc(O)c3CC2)c(C)s1 — higher, 62.9%
- Oc1nc(N2CCOCC2)nc2c1CCN(Cc1cccnc1)CC2 — lower, 23.3%
- Cc1nc(C)c2c(n1)CCN(Cc1ccco1)CC2 — lower, -53.2%
- Cc1nc2c(c(NC(C)C)n1)CCN(Cc1cccnc1)CC2 — higher, 49.7%
- CCn1cc(CN2CCc3nc(N4CCOCC4)nc(O)c3CC2)cn1 — higher, 29.6%
- Oc1nc(N2CCOCC2)nc2c1CCN(Cc1ccc(F)cc1)CC2 — higher, 38.2%
- Cc1cc(CN2CCc3nc(N4CCOCC4)nc(O)c3CC2)c(C)s1 — higher, 90.7%
- Cc1ccc(CN2CCc3nc(C(C)C)nc(O)c3CC2)s1 — lower, 2.55%
- Oc1nc(N2CCOCC2)nc2c1CCN(Cc1cccc(F)c1)CC2 — higher, 54.5%
- Oc1nc(N2CCOCC2)nc2c1CCN(Cc1ccccc1)CC2 — higher, 35.2%
- CC(C)c1ncc2c(n1)CN(Cc1cccc3c1OCCO3)CC2 — higher, 37.7%
- Cc1cccc(C(=O)N2C[C@@H]3C(CC(=O)Nc4cccnc4)[C@@H]3C2)n1 (some centres undefined) — higher, 30.9%
- Cc1ccsc1C(=O)N1CC[C@@H](N(C)C)[C@@H]1Cc1cnn(C)c1 — higher, 36.9%
- O=C(CN1CCCC1)Nc1c2c(cc3c1CCC3)CCC2 — lower, -3.47%
- Cn1ncc2c1CCCN(C(=O)C1CC1)C2 — lower, 24.69%
- CN(C)c1cc(C(=O)N2CCCCC2CNS(C)(=O)=O)ccn1 (centres undefined) — lower, -8.11%
- CC(C)(C)SCCN1CC(=O)N2CC[C@@H](O)C[C@H]2C1=O — lower, 11.265%
- CN1CC(=O)N(c2ccccc2)CC12CCN(CCO)C2 (centres undefined) — higher, 41.3%
- Cc1cc(CN2CCc3nc(-c4ccncc4)nc(O)c3CC2)c(C)s1 — higher, 83.3%
- C=Cn1ncc(CN2CCc3nc(-c4ccncc4)nc(O)c3C2)c1C — lower, 17.1%
- Cc1ccc(O)c(CN2CCc3nc(-c4cccnc4)nc(O)c3C2)c1 — higher, 32.8%
- O=C(NCc1ccc(OCC2CC2)nc1)c1c(F)cccc1F — lower, -26.8%
